In PubChem BioAssay (NCI):
This is part of a sample that, as a whole, favours compounds with a hit. Of some 79,000 tested, about 15% had one in any assay. Cut-off read from the data, not from the text of the source: active = growth inhibition above about 70%; inactive = the rest.

Tests used:
[1] = NCI Yeast Anticancer Drug Screen. Data for the rad50 strain (AID 155);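 note: 0% = growth of vehicle-only cultures of the same strain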; conditions: S. cerevisiae rad50 strain growth inhibition; at 50.0 µM; active compounds read high
Procedure, shortened: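 Relative growth inhibition (compound vs vehicle) was measured in yeast with a defined repair-gene alteration.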

[2] = NCI Yeast Anticancer Drug Screen. Data for the mec2-1 strain (AID 157); conditions: S. cerevisiae mec2-1 strain, at 50.0 µM, active compounds read high
Procedure, shortened: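 Readout is yeast growth inhibition, normalised to vehicle-treated controls, in the mec2-1 strain exposed to compound.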

[3] = NCI Yeast Anticancer Drug Screen. Data for the sgs1 mgt1 strain (AID 161);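 note: 0% = growth of cultures given vehicle only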; conditions: S. cerevisiae sgs1 mgt1 strain, at 50.0 µM, active compounds read high
Procedure, shortened: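 Yeast cells carrying a defined DNA-repair defect were exposed to test compounds. Growth inhibition was measured relative to vehicle-treated controls.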

[4] = NCI Yeast Anticancer Drug Screen. Data for the cln2 rad14 strain (AID 165);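 note: 0% = growth equal to vehicle treated cultures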; conditions: S. cerevisiae cln2 rad14 strain, at 50.0 µM, active compounds read high
Procedure, shortened: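 Relative to vehicle controls, growth inhibition of compound-treated cln2 rad14 yeast was recorded.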

[5] = NCI Yeast Anticancer Drug Screen. Data for the bub3 strain (AID 167); conditions: S. cerevisiae bub3 mutant strain, at 50.0 µM, active compounds read high
Procedure, shortened: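 Screening used yeast with an engineered genetic alteration affecting cell cycle control. Compound-exposed cultures were compared with vehicle cultures, and reduced growth was taken as inhibition.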

[6] = NCI Yeast Anticancer Drug Screen. Data for the mlh1 rad18 strain (AID 175); conditions: S. cerevisiae mlh1 rad18 strain growth inhibition; at 50.0 µM; active compounds read high
Procedure, shortened: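 Test agents were incubated with a yeast strain of defined genotype (DNA damage repair defect). Inhibition of growth was derived by comparison with vehicle-exposed cultures.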

Measured: growth inhibition

C=C1c2nc3ccccc3n2C=C(c2ccc(Cl)cc2)N1c1ccc(OC)cc1
inactive: [1] -3.95% | [2] 23.4% | [3] 19.8% | [4] 11.4% | [5] 7.7% | [6] 40.2%

CC(=O)C1C(=O)C(=O)N(c2ccccc2N2C(=O)C(=O)C(C(C)=O)C2=O)C1=O (centres undefined)
inactive: [1] 18.6% | [2] -2.25% | [3] 10.8% | [4] 17.8% | [5] -2.35% | [6] 25.8%

O=C(O)c1ccncc1
inactive: [1] 12.2% | [2] -9.65% | [3] 8.1% | [4] 46.9% | [5] -2.9% | [6] 17.9%

CN(NC(=O)c1ccco1)C1=NCCCCN1
inactive: [1] -11.8% | [2] -10.6% | [3] -15.3% | [4] -16.6% | [5] -10.2% | [6] 0.3%

CC(=O)Nc1ccc(S(=O)(=O)NN)cc1
inactive: [1] -15.7% | [2] -12.1% | [3] -4.75% | [4] 10.2% | [5] 5.25% | [6] 9.1%

c1ccc2c(c1)CCc1cc3cc4c(nc3nc1-2)-c1ccccc1CC4
inactive: [1] -14.4% | [2] -15.8% | [3] -14.1% | [4] -9.4% | [5] -1.75% | [6] -15.2%

O=C(O)C(CBr)c1ccccc1 (centres undefined)
inactive: [1] 6.7% | [2] 7.2% | [3] -0.55% | [4] 13.2% | [5] 0.05% | [6] 0.5%

O=C1CNC(=O)N1
inactive: [1] -38.1% | [2] 23.8% | [3] 2% | [4] -11.7% | [5] 3.85% | [6] -38.2%

CC(=O)OCC1OC(n2ncnc2CBr)C(OC(C)=O)C(OC(C)=O)C1OC(C)=O (centres undefined)
inactive: [1] 30% | [2] -3.4% | [3] 12.4% | [4] 8.45% | [5] -4.8% | [6] 10.6%

CCCNC(=O)Nc1ccc(OC)cc1Cl
inactive: [1] -12.1% | [2] -9.45% | [3] -1.65% | [4] -59.3% | [5] -6.3% | [6] -15.6%

CCN(CC)CCNCc1ccc(Cl)cc1
inactive: [1] -16.5% | [2] -38.8% | [3] 3.95% | [4] 6.15% | [5] -8.7% | [6] -16.1%

OC12CCCCCC1(N1CCOCC1)c1ccccc12 (centres undefined)
inactive: [1] -8.2% | [2] -11.7% | [3] -29.7% | [4] -21.1% | [5] -37.2% | [6] -24.3%

Clc1ccc2c(c1)C(Nc1cc3c4ccccc4ccc3c3ccccc13)c1cc(Cl)cc(Cl)c1-2 (centres undefined)
inactive: [1] 51.2% | [2] -1.25% | [3] 22.6% | [4] 21.1% | [5] 9.3% | [6] 12.2%

COCCN(C(=O)c1ccccc1)C1CCC2(SCCS2)c2[nH]c3ccccc3c21 (centres undefined)
inactive: [1] 16.1% | [2] 14.6% | [3] 3.75% | [4] -35.2% | [5] -1.75% | [6] 41%

CSc1nc(Br)nc2c1ncn2C1CC(Oc2ccc(C)cc2)C(COc2ccc(C)cc2)O1 (centres undefined)
inactive: [1] 13.4% | [2] 4.3% | [3] 22.1% | [4] 18.6% | [5] 17.1% | [6] -23.8%

CNc1ncnc2c1c(C(N)=S)cn2C1OC(CO)C(O)C1O (centres undefined)
inactive: [1] 0.1% | [2] -22.7% | [3] -13.7% | [4] 2.2% | [5] 0.95% | [6] 12.5%

O=C(COc1cc(Cl)c(Cl)cc1Cl)Oc1ccccc1
inactive: [1] -0.3% | [2] 4.95% | [3] 7.65% | [4] -8.85% | [5] 8.5% | [6] 3.6%

CCOC(=O)NN(C(=O)OCC)C(C)(C)C(C)=O
inactive: [1] 7.3% | [2] 5.35% | [3] 5.15% | [4] -29.2% | [5] 17.8% | [6] 12.1%

Cc1ccc(S(=O)c2ccccc2[N+](=O)[O-])cc1 (centres undefined)
inactive: [1] 4.85% | [2] 9.45% | [3] 1.7% | [4] 22% | [5] -0.6% | [6] -2%

CCCC(=O)OC1=CC(=O)c2ccccc2C1=O
inactive: [1] 22.9% | [2] 16.6% | [3] 29.1% | [4] 26.5% | [5] -10.2% | [6] 6.3%

CCCOC(=O)c1cccnc1C(=O)OCCC
inactive: [1] -0.2% | [2] -10.2% | [3] 1.5% | [4] -22.4% | [5] -2.5% | [6] -6.4%

N#CC1C(C#N)C2CCC1C1N=NN(c3ccccc3)C21 (centres undefined)
inactive: [1] -16.4% | [2] -12.1% | [3] -10.8% | [4] -19.1% | [5] 17.9% | [6] -28.6%

O=C1c2ccccc2C(=O)N1CCc1ncc[nH]1
inactive: [1] 1.45% | [2] 17% | [3] 0.15% | [4] -23.9% | [5] 6.3% | [6] 2.9%

CC(NC(=O)c1ccccc1)C1CCCCC1 (centres undefined)
inactive: [1] -5.2% | [2] -1.85% | [3] -1.4% | [4] -49.8% | [5] -12.7% | [6] 0.75%

COC(=O)/C(=C\c1ccccc1[N+](=O)[O-])c1ccc2c(c1)OCO2
inactive: [1] 23.6% | [2] -10.1% | [3] 3.2% | [4] -38.5% | [5] 9.6% | [6] 14.4%

Clc1ccc2nsnc2c1
inactive: [1] 14.2% | [2] -12.8% | [3] 24.9% | [4] 16.8% | [5] 18.9% | [6] 35%

Cc1ccc(CN2CCOCC2)c(O)c1
inactive: [1] 18.9% | [2] 9.15% | [3] -0.65% | [4] -0.1% | [5] -7.45% | [6] -11.4%

CCCCCCCC(=O)Oc1c(Cl)c(Cl)c(C#N)c(Cl)c1C#N
inactive: [1] 20.9% | [2] -3.55% | [3] 11.5% | [4] 13.7% | [5] 5.8% | [6] 25.4%

COC(c1ccccc1)(c1ccccc1)c1cc(NS(=O)(=O)c2ccccc2)ccc1NS(=O)(=O)c1ccccc1
inactive: [1] 14.2% | [2] 3.9% | [3] 13% | [4] -17.1% | [5] -4.7% | [6] 8.05%

CNC(=O)C1CCC(=O)N1Cc1c[nH]c2ccccc12 (centres undefined)
inactive: [1] -4.6% | [2] -8.65% | [3] -1.75% | [4] 2.25% | [5] 8.75% | [6] -5.45%

CCOC(=O)/C=C/n1c2ccccc2c(=O)c2cc(OC)ccc21
inactive: [1] -3.25% | [2] -13.6% | [3] -18.8% | [4] 3.6% | [5] -8.95% | [6] -2.4%

COC(=O)Cc1nc2ccccc2[nH]c1=O
inactive: [1] -1.15% | [2] -3.25% | [3] -10.3% | [4] -29.2% | [5] -16.8% | [6] -5.7%

COC1=NC2(C)C(C)=C(c3ccccc3)C1(C)c1ccccc12 (centres undefined)
inactive: [1] -12.2% | [2] -4.4% | [3] -14.6% | [4] -46.8% | [5] 7.25% | [6] -3.8%

Nc1cccc(S(=O)(=O)O)c1
inactive: [1] -27.1% | [2] -10.8% | [3] -36.2% | [4] -37.1% | [5] -13.8% | [6] -5.2%

COC(=O)c1c(OC)cc2cc3c(c(O)c2c1C)C(=O)C1(O)C(=O)C=C(OC)C(OC(=O)CC(C)N)=C1C3=O (centres undefined)
inactive: [1] 26.1% | [2] 1.05% | [3] 24.2% | [4] 25.9% | [5] 22.9% | [6] 33%

CCc1ccccc1NC(=O)CC1NC(=O)CS1 (centres undefined)
inactive: [1] -8.95% | [2] -9.3% | [3] 4.4% | [4] 9.9% | [5] -30.4% | [6] -21.4%

O/N=C1\CCCC\C1=N/O
inactive: [1] 6.55% | [2] -9.8% | [3] -8.35% | [4] -3.1% | [5] 8.95% | [6] -4.25%

NNS(=O)(=O)c1cccc(S(=O)(=O)NN)c1
inactive: [1] -13.9% | [2] 12.3% | [3] -3.2% | [4] -4.25% | [5] 5.35% | [6] 5.3%

CCC(C)C/C(C)=N\NC(N)=O (centres undefined)
inactive: [1] 1.75% | [2] 0.1% | [3] 3.1% | [4] 9.2% | [5] -4.75% | [6] 6.25%
